According to paper PMC5700166:

Target: GST-Hu-p50 (Homo sapiens, UniProt P19838 7-356)
Experiment: protein-binding microarray (PBM); PBM: ~300 nM protein, 6 mM HEPES pH 7.8, 80 mM KCl, 0.5 mM EDTA, 0.5 mM EGTA, 6% glycerol, 35 ng/ul poly-dIdC, 1% milk, 1 h, room temperature; Ap Aiptasia and Nv Nematostella (sea anemones) / Co Capsaspora / Aq Amphimedon (sponge) / Dm Drosophila / Hu human; RHD is the Rel homology domain; high values mean tight binding
Conditions: dsDNA, one strand shown

GST-Hu-p50, sequence (P19838 7-356): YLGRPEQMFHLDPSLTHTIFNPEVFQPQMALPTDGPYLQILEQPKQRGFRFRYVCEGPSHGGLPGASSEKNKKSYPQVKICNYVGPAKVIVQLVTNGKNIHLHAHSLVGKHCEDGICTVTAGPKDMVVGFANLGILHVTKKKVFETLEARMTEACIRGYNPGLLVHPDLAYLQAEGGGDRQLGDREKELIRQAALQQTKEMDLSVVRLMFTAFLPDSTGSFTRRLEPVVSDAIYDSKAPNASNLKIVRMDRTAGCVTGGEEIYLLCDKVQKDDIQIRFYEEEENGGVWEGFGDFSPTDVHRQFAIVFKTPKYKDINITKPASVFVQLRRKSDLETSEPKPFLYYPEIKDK

Row | Sequence | binding signal
1 | CCGATTAACATCACCGTTTAGGTTGATGTTAATCGGGTCTTGATTCGCTTGACGCTGCTG | 1.22 z-score
2 | CCGATTAACATCACGGCAACCCCTGATGTTAATCGGGTCTTGATTCGCTTGACGCTGCTG | 1.19 z-score
3 | CCGATTAACATCAGGGAAAATCATGATGTTAATCGGGTCTTGATTCGCTTGACGCTGCTG | 3.98 z-score
4 | CCGATTAACATCACGGAAATTTATGATGTTAATCGGGTCTTGATTCGCTTGACGCTGCTG | 1.44 z-score
5 | CCGATTAACATCAGGGAAGGACCTGATGTTAATCGGGTCTTGATTCGCTTGACGCTGCTG | 1.18 z-score
6 | CCGATTAACATCAATAAATTCCCTGATGTTAATCGGGTCTTGATTCGCTTGACGCTGCTG | 5.11 z-score
7 | CCGATTAACATCACCAAATTTCCTGATGTTAATCGGGTCTTGATTCGCTTGACGCTGCTG | 1.31 z-score
8 | CCGATTAACATCATTCCACCAGGTGATGTTAATCGGGTCTTGATTCGCTTGACGCTGCTG | 1.04 z-score
9 | CCGATTAACATCACCCACCGATTTGATGTTAATCGGGTCTTGATTCGCTTGACGCTGCTG | 1.08 z-score
10 | CCGATTAACATCAGGGGAACCTATGATGTTAATCGGGTCTTGATTCGCTTGACGCTGCTG | 4.74 z-score
11 | CCGATTAACATCAGGAAAAGTCCTGATGTTAATCGGGTCTTGATTCGCTTGACGCTGCTG | 1.57 z-score
12 | CCGATTAACATCAGGAAATTTCATGATGTTAATCGGGTCTTGATTCGCTTGACGCTGCTG | 1.06 z-score
13 | CCGATTAACATCAAATTCTCCCCTGATGTTAATCGGGTCTTGATTCGCTTGACGCTGCTG | 5.07 z-score
14 | CCGATTAACATCAGGGAGAGCCCTGATGTTAATCGGGTCTTGATTCGCTTGACGCTGCTG | 2.37 z-score
15 | CCGATTAACATCAGGTAATTACCTGATGTTAATCGGGTCTTGATTCGCTTGACGCTGCTG | 3.47 z-score
16 | CCGATTAACATCAAGGAAATTCCTGATGTTAATCGGGTCTTGATTCGCTTGACGCTGCTG | 1.33 z-score
17 | CCGATTAACATCAGGAATCCCACTGATGTTAATCGGGTCTTGATTCGCTTGACGCTGCTG | 1.55 z-score
18 | CCGATTAACATCACAGATTTCCCTGATGTTAATCGGGTCTTGATTCGCTTGACGCTGCTG | 4.4 z-score
19 | CCGATTAACATCAGGAAATACCATGATGTTAATCGGGTCTTGATTCGCTTGACGCTGCTG | 1.08 z-score
20 | CCGATTAACATCAAAAATTTCCGTGATGTTAATCGGGTCTTGATTCGCTTGACGCTGCTG | 1.34 z-score

Row | Sequence | binding signal
21 | CCGATTAACATCATGGGGTGTGCTGATGTTAATCGGGTCTTGATTCGCTTGACGCTGCTG | 1.49 z-score
22 | CCGATTAACATCAAAAAATTACCTGATGTTAATCGGGTCTTGATTCGCTTGACGCTGCTG | 4.27 z-score
23 | CCGATTAACATCACAGGAATTTCTGATGTTAATCGGGTCTTGATTCGCTTGACGCTGCTG | 1.08 z-score
24 | CCGATTAACATCACCCCAACCCCTGATGTTAATCGGGTCTTGATTCGCTTGACGCTGCTG | 1.66 z-score
25 | CCGATTAACATCAGGGGCCGTAATGATGTTAATCGGGTCTTGATTCGCTTGACGCTGCTG | 1.41 z-score
26 | CCGATTAACATCAACATTTTCCCTGATGTTAATCGGGTCTTGATTCGCTTGACGCTGCTG | 4.21 z-score
27 | CCGATTAACATCAACCCCGTTTCTGATGTTAATCGGGTCTTGATTCGCTTGACGCTGCTG | 1.79 z-score
28 | CCGATTAACATCAGGGGATTAAATGATGTTAATCGGGTCTTGATTCGCTTGACGCTGCTG | 4.87 z-score
29 | CCGATTAACATCAATAAATTTCCTGATGTTAATCGGGTCTTGATTCGCTTGACGCTGCTG | 1.15 z-score
30 | CCGATTAACATCAGGGCAAACCCTGATGTTAATCGGGTCTTGATTCGCTTGACGCTGCTG | 1.57 z-score
31 | CCGATTAACATCAAAAAACTACCTGATGTTAATCGGGTCTTGATTCGCTTGACGCTGCTG | 4.32 z-score
32 | CCGATTAACATCAGTGATTAAGGTGATGTTAATCGGGTCTTGATTCGCTTGACGCTGCTG | 1.25 z-score
33 | CCGATTAACATCAGAAATCCCAATGATGTTAATCGGGTCTTGATTCGCTTGACGCTGCTG | 2.35 z-score
34 | CCGATTAACATCACCCGAGTGCGTGATGTTAATCGGGTCTTGATTCGCTTGACGCTGCTG | 1.1 z-score
35 | CCGATTAACATCAGGAAGGCCCCTGATGTTAATCGGGTCTTGATTCGCTTGACGCTGCTG | 2.59 z-score
36 | CCGATTAACATCAGTAGTGGGGCTGATGTTAATCGGGTCTTGATTCGCTTGACGCTGCTG | 1.09 z-score
37 | CCGATTAACATCAGCTGAGTAGGTGATGTTAATCGGGTCTTGATTCGCTTGACGCTGCTG | 1.45 z-score
38 | CCGATTAACATCACGGCAATCCCTGATGTTAATCGGGTCTTGATTCGCTTGACGCTGCTG | 1.12 z-score
39 | CCGATTAACATCAAAGGGAATTCTGATGTTAATCGGGTCTTGATTCGCTTGACGCTGCTG | 4.99 z-score
40 | CCGATTAACATCAACCAATCCCCTGATGTTAATCGGGTCTTGATTCGCTTGACGCTGCTG | 4.9 z-score
